Structures are written as SMILES.

The values below come from ChEMBL document CHEMBL1961873, “Compounds: GSK PKIS; Assays: Nanosyn kinase panel” (2012).

The target of assay [1] is T1, 3-phosphoinositide-dependent protein kinase 1 (Homo sapiens) (UniProt O15530).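 Also: values are mean inhibition of PDK1.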
T1 sequence (whole entry): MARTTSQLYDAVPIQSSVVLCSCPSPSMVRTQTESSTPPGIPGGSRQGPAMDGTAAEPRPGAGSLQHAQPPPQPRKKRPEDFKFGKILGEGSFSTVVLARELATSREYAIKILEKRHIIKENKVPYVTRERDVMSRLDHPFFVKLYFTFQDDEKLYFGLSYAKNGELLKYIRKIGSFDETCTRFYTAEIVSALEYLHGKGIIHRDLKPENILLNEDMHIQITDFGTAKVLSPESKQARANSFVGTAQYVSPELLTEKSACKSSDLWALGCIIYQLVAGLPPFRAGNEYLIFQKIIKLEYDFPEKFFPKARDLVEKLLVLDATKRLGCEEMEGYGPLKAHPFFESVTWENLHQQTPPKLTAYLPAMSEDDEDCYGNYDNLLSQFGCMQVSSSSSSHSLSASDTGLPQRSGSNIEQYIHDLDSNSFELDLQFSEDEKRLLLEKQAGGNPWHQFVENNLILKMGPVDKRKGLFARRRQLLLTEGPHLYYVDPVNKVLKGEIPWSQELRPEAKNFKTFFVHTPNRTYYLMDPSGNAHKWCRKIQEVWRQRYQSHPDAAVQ
As to conditions: at 0.1 µM.

Assay [2] has as its target cAMP-dependent protein kinase catalytic subunit alpha (Homo sapiens) (UniProt P17612). The note with it: at 0.1 µM.
Assay [3] shares this target. The note with it: at 1 µM.
The target in assay [4] is Protein kinase C alpha type (Homo sapiens) (UniProt P17252). As to conditions: at 0.1 µM.
For assay [5] the target is unchanged. As to conditions: at 1 µM.
The target in assay [6] is Protein kinase C beta type (Homo sapiens) (UniProt P05771). The note with it: at 0.1 µM.
Sequence of Protein kinase C beta type (Homo sapiens) (P05771 2-671 limits assumed): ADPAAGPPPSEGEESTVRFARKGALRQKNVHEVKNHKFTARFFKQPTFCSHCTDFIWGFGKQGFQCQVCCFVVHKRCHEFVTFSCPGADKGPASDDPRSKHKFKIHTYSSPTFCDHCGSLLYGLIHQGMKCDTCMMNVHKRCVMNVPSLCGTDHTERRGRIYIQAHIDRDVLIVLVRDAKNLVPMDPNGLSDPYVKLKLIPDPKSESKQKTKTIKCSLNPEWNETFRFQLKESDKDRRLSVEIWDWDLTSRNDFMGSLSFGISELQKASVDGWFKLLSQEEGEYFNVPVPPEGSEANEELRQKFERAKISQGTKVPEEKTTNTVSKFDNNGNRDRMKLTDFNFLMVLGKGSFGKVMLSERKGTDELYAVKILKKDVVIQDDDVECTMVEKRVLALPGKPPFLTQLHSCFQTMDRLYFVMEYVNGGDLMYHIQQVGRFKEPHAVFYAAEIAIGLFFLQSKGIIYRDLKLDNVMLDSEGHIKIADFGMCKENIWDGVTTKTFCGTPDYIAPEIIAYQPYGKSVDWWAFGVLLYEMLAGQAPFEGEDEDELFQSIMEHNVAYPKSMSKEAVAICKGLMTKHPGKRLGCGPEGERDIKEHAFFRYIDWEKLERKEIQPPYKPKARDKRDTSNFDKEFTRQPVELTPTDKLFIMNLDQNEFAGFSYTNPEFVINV
For assay [7] the target is unchanged. As to conditions: at 1 µM.
Assay [8] deals with Protein kinase C eta type (Homo sapiens) (UniProt P24723). The note with it: at 0.1 µM.
Sequence of Protein kinase C eta type (Homo sapiens) (P24723 whole entry): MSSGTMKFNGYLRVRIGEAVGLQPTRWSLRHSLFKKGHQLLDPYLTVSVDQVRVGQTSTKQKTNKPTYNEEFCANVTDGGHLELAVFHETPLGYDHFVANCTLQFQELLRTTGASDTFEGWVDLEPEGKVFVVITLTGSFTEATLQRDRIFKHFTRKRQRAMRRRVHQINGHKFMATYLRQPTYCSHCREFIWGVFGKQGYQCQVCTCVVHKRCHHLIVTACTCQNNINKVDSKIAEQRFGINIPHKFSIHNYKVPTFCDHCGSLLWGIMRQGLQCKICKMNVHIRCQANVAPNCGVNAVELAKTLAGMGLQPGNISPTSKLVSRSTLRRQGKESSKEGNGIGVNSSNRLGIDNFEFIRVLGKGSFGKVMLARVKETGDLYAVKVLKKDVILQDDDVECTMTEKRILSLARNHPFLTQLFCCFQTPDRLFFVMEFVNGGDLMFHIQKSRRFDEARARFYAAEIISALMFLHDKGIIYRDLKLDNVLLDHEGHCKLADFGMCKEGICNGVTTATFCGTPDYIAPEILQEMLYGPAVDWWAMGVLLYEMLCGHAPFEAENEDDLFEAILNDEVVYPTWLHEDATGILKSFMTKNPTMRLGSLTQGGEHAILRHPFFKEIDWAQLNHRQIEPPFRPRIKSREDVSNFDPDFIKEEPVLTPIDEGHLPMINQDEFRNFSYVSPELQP
Assay [9] has the same target. As to conditions: at 1 µM.
In assay [10] the target is Protein kinase C gamma type (Homo sapiens) (UniProt P05129). The note with it: at 0.1 µM.
The target is the same in assay [11]. The note with it: at 1 µM.
Assay [12] has as its target T2, Protein kinase C iota type (Homo sapiens) (UniProt P41743).
T2 sequence (whole entry): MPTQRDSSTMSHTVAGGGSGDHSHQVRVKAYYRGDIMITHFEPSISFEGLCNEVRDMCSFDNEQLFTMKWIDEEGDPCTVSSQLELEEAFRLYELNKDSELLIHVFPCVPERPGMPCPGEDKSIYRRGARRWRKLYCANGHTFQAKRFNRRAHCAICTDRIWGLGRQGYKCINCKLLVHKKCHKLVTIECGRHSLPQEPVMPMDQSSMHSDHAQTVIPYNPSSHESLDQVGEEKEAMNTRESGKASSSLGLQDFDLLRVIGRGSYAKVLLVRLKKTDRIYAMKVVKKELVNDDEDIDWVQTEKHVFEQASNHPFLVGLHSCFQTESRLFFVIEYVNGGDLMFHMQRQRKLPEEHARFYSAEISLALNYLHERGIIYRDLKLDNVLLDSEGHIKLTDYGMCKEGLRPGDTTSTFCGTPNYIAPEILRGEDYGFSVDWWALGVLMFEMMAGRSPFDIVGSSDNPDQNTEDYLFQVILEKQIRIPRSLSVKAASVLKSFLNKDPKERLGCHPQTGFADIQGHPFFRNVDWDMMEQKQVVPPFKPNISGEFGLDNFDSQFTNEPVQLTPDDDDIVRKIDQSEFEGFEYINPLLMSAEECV
The note with it: at 0.1 µM.

Assay [13] deals with T2, Protein kinase C iota type (Homo sapiens). As to conditions: at 1 µM.
Assay [14] concerns the target Protein kinase C theta type (Homo sapiens) (UniProt Q04759). As to conditions: at 0.1 µM.
Assay [15] shares this target. The note with it: at 1 µM.
Assay [16] concerns the target Protein kinase C beta type (Homo sapiens) (UniProt P05771). As to conditions: at 0.1 µM. The source holds these as a separate data set.
For assay [17] the target is unchanged. The note with it: at 1 µM. The source holds these as a separate data set.
Assay [18] deals with T3, Serine/threonine-protein kinase D1 (Homo sapiens) (UniProt Q15139).
T3 sequence (whole entry): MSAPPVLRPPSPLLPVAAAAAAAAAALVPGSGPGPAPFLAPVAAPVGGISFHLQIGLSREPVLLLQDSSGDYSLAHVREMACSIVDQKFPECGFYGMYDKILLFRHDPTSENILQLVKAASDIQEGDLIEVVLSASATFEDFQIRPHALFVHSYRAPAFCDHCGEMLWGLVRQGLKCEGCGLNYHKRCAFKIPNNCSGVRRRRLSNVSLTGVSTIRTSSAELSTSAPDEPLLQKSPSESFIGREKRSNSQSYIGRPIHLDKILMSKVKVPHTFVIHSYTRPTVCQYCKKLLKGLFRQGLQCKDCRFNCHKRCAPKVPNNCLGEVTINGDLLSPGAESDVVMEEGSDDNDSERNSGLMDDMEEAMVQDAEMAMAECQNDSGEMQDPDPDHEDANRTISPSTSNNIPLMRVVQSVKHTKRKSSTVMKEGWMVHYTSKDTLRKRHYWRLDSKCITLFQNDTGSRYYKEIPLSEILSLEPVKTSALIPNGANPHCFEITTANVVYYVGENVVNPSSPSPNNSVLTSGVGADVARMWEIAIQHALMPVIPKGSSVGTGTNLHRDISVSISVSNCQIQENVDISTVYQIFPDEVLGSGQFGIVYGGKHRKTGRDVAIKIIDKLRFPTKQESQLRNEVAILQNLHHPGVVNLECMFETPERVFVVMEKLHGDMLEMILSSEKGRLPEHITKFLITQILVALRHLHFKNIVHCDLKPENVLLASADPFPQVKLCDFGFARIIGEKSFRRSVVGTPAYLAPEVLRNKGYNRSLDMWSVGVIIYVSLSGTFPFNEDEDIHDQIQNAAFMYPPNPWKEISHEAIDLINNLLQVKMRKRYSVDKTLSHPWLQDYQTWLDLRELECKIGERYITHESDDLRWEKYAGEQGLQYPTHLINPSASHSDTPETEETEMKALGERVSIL
The note with it: at 0.1 µM.

The target in assay [19] is T3, Serine/threonine-protein kinase D1 (Homo sapiens). As to conditions: at 1 µM.
In assay [20] the target is T4, Serine/threonine-protein kinase D2 (Homo sapiens) (UniProt Q9BZL6).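 Also: reported percent inhibition values are means, part of the GSK PKIS kinase panel screen.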
T4 sequence (whole entry): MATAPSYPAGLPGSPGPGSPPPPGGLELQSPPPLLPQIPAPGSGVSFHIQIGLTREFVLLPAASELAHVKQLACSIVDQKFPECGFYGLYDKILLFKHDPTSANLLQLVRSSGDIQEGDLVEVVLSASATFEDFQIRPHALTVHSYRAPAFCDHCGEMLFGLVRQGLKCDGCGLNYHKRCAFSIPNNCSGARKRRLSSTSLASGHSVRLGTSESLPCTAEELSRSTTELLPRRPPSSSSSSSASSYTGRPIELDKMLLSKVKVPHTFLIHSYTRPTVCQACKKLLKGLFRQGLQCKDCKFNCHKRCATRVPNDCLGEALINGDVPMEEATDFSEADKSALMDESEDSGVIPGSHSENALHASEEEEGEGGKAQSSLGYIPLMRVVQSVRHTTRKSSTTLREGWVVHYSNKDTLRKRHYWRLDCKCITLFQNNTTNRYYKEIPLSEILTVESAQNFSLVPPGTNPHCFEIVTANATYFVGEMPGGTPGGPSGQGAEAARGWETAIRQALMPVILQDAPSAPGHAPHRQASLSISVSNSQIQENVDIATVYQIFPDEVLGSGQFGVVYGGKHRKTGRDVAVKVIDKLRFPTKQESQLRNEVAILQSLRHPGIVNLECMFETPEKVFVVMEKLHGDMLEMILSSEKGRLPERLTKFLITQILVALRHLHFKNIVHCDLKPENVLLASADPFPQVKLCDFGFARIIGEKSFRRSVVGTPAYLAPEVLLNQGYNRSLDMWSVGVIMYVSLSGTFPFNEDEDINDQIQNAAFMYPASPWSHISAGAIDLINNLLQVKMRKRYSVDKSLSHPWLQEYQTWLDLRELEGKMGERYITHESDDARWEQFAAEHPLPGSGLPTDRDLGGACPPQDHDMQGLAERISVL
As to conditions: at 0.1 µM.

Sequence of Protein kinase C theta type (Homo sapiens) (Q04759 whole entry, looked up): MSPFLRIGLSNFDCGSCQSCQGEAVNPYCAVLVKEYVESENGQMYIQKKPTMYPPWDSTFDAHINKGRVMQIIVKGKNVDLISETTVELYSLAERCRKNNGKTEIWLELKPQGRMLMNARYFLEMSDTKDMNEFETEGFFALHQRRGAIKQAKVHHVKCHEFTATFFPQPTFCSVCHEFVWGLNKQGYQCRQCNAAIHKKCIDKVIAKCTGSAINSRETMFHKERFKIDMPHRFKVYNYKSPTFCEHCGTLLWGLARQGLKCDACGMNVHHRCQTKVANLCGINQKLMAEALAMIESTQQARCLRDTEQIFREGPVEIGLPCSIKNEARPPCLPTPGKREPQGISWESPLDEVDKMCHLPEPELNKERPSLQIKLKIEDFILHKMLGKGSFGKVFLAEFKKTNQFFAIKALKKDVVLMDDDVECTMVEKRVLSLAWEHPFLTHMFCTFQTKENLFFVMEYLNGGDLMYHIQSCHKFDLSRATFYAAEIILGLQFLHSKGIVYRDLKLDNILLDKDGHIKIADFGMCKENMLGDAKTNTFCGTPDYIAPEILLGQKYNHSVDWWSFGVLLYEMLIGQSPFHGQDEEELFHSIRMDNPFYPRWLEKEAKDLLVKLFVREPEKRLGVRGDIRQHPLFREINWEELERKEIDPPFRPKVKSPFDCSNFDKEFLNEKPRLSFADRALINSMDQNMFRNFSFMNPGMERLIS

Take `CCn1c(-c2nonc2N)nc2cnc(Oc3cccc(NC(=O)c4ccc(OCCN5CCOCC5)cc4)c3)cc21`: the inhibition in assay [1] was found to be 2.08%; in assay [2], 17.5%; in [3] it was 65.8%; in assay [4] it was 3.09%; in assay [5] it was 34.1%; in assay [6], 37.3%. The inhibition worked out at 64.2% in assay [7]; 71.2% in [8]; 94.9% in [9]; 13.9% in [10]; 55% in [11]; 23.4% in assay [12]. Besides, the inhibition in [13] was found to be 64.9%; in assay [14] it was 20%; in assay [15] it was 67.4%; in assay [16] it was 11.6%; in [17], 42.4%; in [18], 2.46%. Also, the figures for the inhibition in [19] and in assay [20] were 3.36% and 3.04%, respectively.
On to `CC1=C(C(=O)Nc2ccc3[nH]ncc3c2)C(c2ccc3ccccc3c2)CC(=O)N1` (stereo not given), for which the inhibition was 2.2% in [1]; 7.18% in assay [2]; 45.9% in assay [3]; 1.26% in assay [4]; 1.61% in assay [5]; 1.81% in assay [6]. The inhibition in assay [7] was 0.44%; in assay [8] it was 4.97%; in assay [9], 14.1%; in [10] it was 0.67%; in assay [11] it was 2.79%; in [12], 1.06%. The inhibition in [13] was determined as 0.77%; in assay [14], 1.49%; in assay [15] it was 3%; in assay [16], 0.83%; in [17], 1.67%; in assay [18] it was 2.78%. Also, the inhibition in assay [19] is 9.17%; in [20], 2.02%.
As for `CS(=O)(=O)CCNCc1ccc(-c2ccc3ncnc(Nc4ccc(OCc5ccccc5)c(Cl)c4)c3c2)o1`, the inhibition in [1] was -0.51%; in [2] it was -0.81%; in [3], 1.12%; in assay [4] it was 0.09%; in [5], -0.42%; in assay [6], -1.09%. Moreover, the inhibition in assay [7] is -2.64%; in assay [8] it was 1.32%; in assay [9], -1.74%; in assay [10], 1.29%; in [11], 0.93%; in assay [12] it was 0.76%. The inhibition in [13] was 1.11%; in assay [14], 0.62%; in assay [15], 0.16%; in assay [16], -0.28%; in assay [17], 0.08%; in [18], -0.53%. Further, the inhibition in assay [19] was 0.36%; in assay [20], -0.95%.
As to `NS(=O)(=O)c1ccc(N/N=C2\C(=O)Nc3ccc(C(=O)NCCc4c[nH]cn4)cc32)cc1`, the inhibition in assay [1] amounted to 14.2%; in [2], 2.18%; in assay [3] it was 7.07%; in assay [4], 1.52%; in assay [5], 5.32%; in assay [6], 1.16%. In addition, the inhibition is -0.4% in assay [7]; 5.07% in [8]; 2.38% in assay [9]; 0.92% in assay [10]; 5.55% in assay [11]; 2.26% in assay [12]. Besides, the inhibition in [13] is 2.34%; in [14], 2.03%; in [15] it was 3.63%; in assay [16], 1.05%; in assay [17], 2.48%; in assay [18], 6.28%. The inhibition worked out at 34.4% in assay [19] and 5.45% in assay [20].
Take `Fc1cccc(COc2ccc(Nc3ncnc4cc(-c5ccc[nH]5)sc34)cc2Cl)c1`: the inhibition in [1] was 1.86%; in assay [2] it was -2.47%; in assay [3], -0.52%; in [4] it was -3.29%; in [5], -1.9%; in [6], 1.37%. In addition, the inhibition in assay [7] was 0.9%; in [8], 2.87%; in [9] it was 4.5%; in assay [10], 3.21%; in assay [11], 2.69%; in [12] it was 1.76%. The inhibition in assay [13] is 1.59%; in assay [14], 0.25%; in assay [15], 2.17%; in assay [16], 0.99%; in assay [17] it was 2.94%; in assay [18], -0.95%. For the same compound, the inhibition in assay [19] is -1.14%; in assay [20], -0.92%.
